Test results taken from US6124449, “High affinity TGFβ nucleic acid ligands and inhibitors” (NeXstar Pharmaceuticals, Inc.).

Experiments:
[1] = target: T1, KGF (hKGF) (Homo sapiens, UniProt P21781 P21781:32-194); assay: filter; similar to random RNA; conditions: label: 5'-biotin for BIAcore specificity; proposed double pseudoknot; ssRNA; 2'-F C and U
T1 sequence: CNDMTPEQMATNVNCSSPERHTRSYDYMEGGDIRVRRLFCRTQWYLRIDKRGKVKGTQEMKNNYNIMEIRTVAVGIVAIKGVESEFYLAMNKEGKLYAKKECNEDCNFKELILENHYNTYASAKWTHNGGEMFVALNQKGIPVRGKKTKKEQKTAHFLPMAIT

[2] = target: VEGF (hVEGF) (Homo sapiens, UniProt P15692-4 P15692-4:27-191); assay: filter; similar to random RNA; conditions: chain copies: 2; label: 5'-biotin for BIAcore specificity; proposed double pseudoknot; ssRNA; 2'-F C and U
[3] = target: T2, TGF-beta2 (Homo sapiens, UniProt P61812 P61812:303-414); assay: filter; similar to random RNA by filter; conditions: chain copies: 2; label: 5'-biotin for BIAcore specificity; proposed double pseudoknot; ssRNA; 2'-F C and U
T2 sequence: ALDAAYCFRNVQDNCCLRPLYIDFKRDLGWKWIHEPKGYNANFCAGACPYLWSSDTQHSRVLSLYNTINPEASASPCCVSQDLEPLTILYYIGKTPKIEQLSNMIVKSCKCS

VEGF (hVEGF), sequence (P15692 other isoform, or with tags, fused parts or gaps): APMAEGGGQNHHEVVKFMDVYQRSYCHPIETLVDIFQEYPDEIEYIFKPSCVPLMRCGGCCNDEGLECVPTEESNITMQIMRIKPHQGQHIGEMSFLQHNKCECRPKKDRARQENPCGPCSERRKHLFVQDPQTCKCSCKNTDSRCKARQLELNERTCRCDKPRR

Sequence | binding signal [1] [fold Kd vs hTGF-beta1] | binding signal [2] [fold Kd vs hTGF-beta1] | binding signal [3] [fold Kd vs hTGF-beta1]
GGGAGGACGAUGCGGUUAUGGGCGUCAACACCGCUAUUACAGUUUUCGCCUCCCCCAGACGACUCGCCCGA | > 34000 | > 340000 | > 340000
GGGAGGACGAUGCGGGGGUUAUUGGGCGUCAACAUCCCCGAUUCUUUUCACGUCCAGACGACUCGCCCGA | > 34000 | > 340000 | > 340000
